Assay outcomes (PubChem BioAssay)
SW480 rereplic: DNA re-replication induction in SW480 cells | SW480 DNA re-replication, Hoechst DNA content imaging, 48 h | 340,000 compounds, 1.8% hits | AID 624297 | Potency, µM (doses to about 46.1 µM), for the others: at the highest dose re-replication activation, actives largely listed as activators; also: potency is read from the fitted curve at half-maximal effect; % of control where 0% means no effect; nearly all actives have a fitted effect of over 55% in size
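Image-based read-out: total Hoechst fluorescence of nuclei (405 nm excitation, 500-530 nm emission), with hits raising the fraction of high-intensity nuclei. SW480 colon cells incubated 48 hr with compounds at 37 C.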
KB-3-1 cytotox: kills parental KB-3-1 adenocarcinoma cells | KB-3-1 viability, CellTiter-Glo ATP luminescence, 72 h | Potency, µM (titrated, usually from 46.1 µM), actives largely listed as cytotoxic | 400,000 compounds, 1.4% hits | AID 1347075; also: potency is read from the fitted curve at half-maximal effect; % is scaled to controls: 0 for no effect and ±100 for the full control effect; nearly all actives have a fitted effect of over 60% in size
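Multi-concentration cytotoxicity screen in KB-3-1 cells grown in DMEM lacking phenol red with 10% FBS. After 72 h at 37 °C with compound, ATP-dependent luminescence was recorded.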
IL1B secr inh: inhibitors of inflammasome signaling (IL-1 beta secretion) | THP-1 LPS/ATP IL-1B secretion, AlphaLISA, 16 h; active compounds read low | activity change, % at 57.5 µM | 360,000 compounds, 4.7% hits; in the data active = activity change below about -50%; inconclusive = mostly about -30% to -49%; also: % is scaled to controls: 0 for no effect and ±100 for the full control effect
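Secreted IL-1B measured by AlphaLISA bead assay after 16 h compound exposure of THP-1 cells; compounds (final up to 57.5 uM) added 1 h before LPS (250 ng/mL) and ATP (1.25 mM) stimulation; lower signal means less secretion.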
MCF10A rerep: inducers of DNA re-replication in MCF 10A breast cells; 350,000 compounds, 2.9% hits; MCF 10A DNA re-replication, Hoechst nuclear intensity, 48 h; Potency, µM (highest dose often 46.1 µM), for inactives: top-dose activity, positive = re-replication, hits mostly activators; also: potency is read from the fitted curve at half-maximal effect; % of control where 0% means no effect; nearly all actives have a fitted effect of over 50% in size
KB-V1 MDR tox: KB-V1 MDR subline cytotoxicity. KB-V1 MDR cells viability, CellTiter-Glo, 72 h. Potency, µM (series often up to 46.1 µM), hits mostly cytotoxic. 400,000 compounds, 3.4% hits. AID 1347076; also: potency is read from the fitted curve at half-maximal effect; % is scaled to controls: 0 for no effect and ±100 for the full control effect; nearly all actives have a fitted effect of over 60% in size
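In this primary screen, KB-V1 cells overexpressing P-gp are incubated with library compounds (lowest to highest concentration) for 72 h at 37 degrees C before a luminescent ATP viability read.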
Active calls of the source: *; i = inactive; ? = inconclusive; / = no result shown; [ ] = remark or other dose. In the library only some 9.9% were active in any assay of this set; here they are far more common. Unless noted, calls follow the shape of the dose curve; as a rule, active = well fitted curve in the direction sought with a large enough effect; inconclusive = small, poorly fitted or top-dose-only effect, or another doubt; inactive = no such curve, though single readings can be large; an effect the other way counts as inactive or inconclusive.

SMILES | SW480 rereplic | KB-3-1 cytotox | IL1B secr inh | MCF10A rerep | KB-V1 MDR tox
CCCS(=O)(=O)c1c(S(=O)(=O)CCC)c2c(C)cccn2c1C(N)=O | -3.3% | i | 8.8 | -2.0% | i
O=C(c1ccc(Cn2c(=O)[nH]c3ccccc3c2=O)cc1)N1CCN(c2ccccn2)CC1 | -5.8% | i | ? | -1.1% | i
CCOC(=O)[C@H]1[C@H]2COc3ccc(Br)cc3[C@H]2N2C(=O)CN(Cc3ccc(Cl)cc3)C(=O)[C@@]12C | ? | ? | -52.4* | -0.2% | ?
C[C@H](NC(=O)c1nc[nH]c1C(=O)N[C@@H](Cc1ccccc1)C(=O)OC(C)(C)C)C(=O)OC(C)(C)C | 14.6% | ? | -10.8 | ? | ?
Cc1nc2c(-c3ccc(F)cc3)c(C)[nH]n2c(=O)c1Cl | 7.31µM* | 10.3µM* | 1.3 | 12.5% | i
O=C(CCn1cnc(-c2ccccc2)c1-c1ccccc1)N/N=C/c1ccccc1O | 9.2µM* | ? | 230.0 | 4.61µM* | i
COc1ccc(NS(=O)(=O)c2cccc(NC(=O)c3ccc(S(=O)(=O)N4CCCCCC4)cc3)c2)cc1 | -3.4% | 20.6µM* | -3.2 | ? | ?
O=C(Nc1ccccc1)C1=C[C@@H](C2CCCCC2)C[C@@H](OCc2ccc(CO)cc2)O1 | ? | ? | 0.0 | 16.4µM* | i
Cc1ccc2c(c1)C(c1ccccc1)N(C(=O)c1ccc3c(c1)OCO3)CC(=O)N2 (stereo unspecified) | 14.4% | i | 17.2 | -0.9% | ?
Cc1[nH]c2ccccc2c1C(=O)/C=C\c1ccccc1Cl | ? | ? | -100.9* | ? | ?
COc1ccc(C(=O)c2ccc(Cl)c([N+](=O)[O-])c2)cc1 | 0.82µM* | 1.16µM* | -101.3* | 3.66µM* | ?
CC(=O)c1c(C)oc2ccc(N(C(=O)c3ccncc3)S(=O)(=O)c3ccc(C)cc3C)cc12 | / | ? | / | / | 23.1µM*
Cc1cccc(NC(=S)N2CCN(c3cc(C)ccc3C)CC2)c1 | -2.6% | i | 8.6 | 3.3% | ?
O=S(=O)(Nc1nc2ccccc2nc1-[n+]1cccc(N=C([O-])c2ccc(Cl)cc2)c1)c1ccccc1 | ? | i | -72.9* | 3.2% | i
O=C(O)c1ccc(O)c2ncccc12 | / | i | / | / | i
Cc1cccc(N2CCN(S(=O)(=O)c3csc(C(N)=O)c3)CC2)c1C | / | 20.6µM* | / | / | i
c1ccc(-c2nc(N3CCCCC3)nc3ccccc23)cc1 | ? | i | 0.0 | ? | i
O=C(NCCc1ccccc1Cl)c1cc2ccccn2n1 | / | i | / | / | i
CCCOc1ccc(/C=N/Nc2cccc([N+](=O)[O-])c2)c(O)c1 | 10.4% | ? | -96.5* | ? | i
CN1C/C(=C/c2cccnc2)C(=O)/C(=C/c2cccnc2)C1 | ? | ? | -101.9* | 14.6µM* | 14.6µM*
CC(=O)Nc1ccc(SCCCC(=O)c2ccccc2)cc1 | -13.9% | i | -12.3 | 4.0% | i
Cc1ccc(NC2=CC(=O)CC(C)(C)C2)cc1C | -0.3% | i | -10.7 | 2.4% | 16.4µM*
Cc1ccccc1C(=O)Nc1cccc(-c2nnc(SCC(=O)NCc3ccco3)n2C)c1 | / | i | / | / | i
CN(C)CCCNS(=O)(=O)c1ccc(N2CCN(Cc3ccc4c(c3)OCO4)CC2)c([N+](=O)[O-])c1 | ? | i | -69.9* | 13.5% | i
COc1ccc(NC(=O)Cn2nnc(-c3ccccc3NC(=O)c3cccs3)n2)cc1 | ? | ? | -4.7 | 14.6µM* | i
SMILES | SW480 rereplic | KB-3-1 cytotox | IL1B secr inh | MCF10A rerep | KB-V1 MDR tox
CCCC(=O)N1CCN(c2ccc(NC(=S)NC(=O)c3cccc(C)c3)cc2)CC1 | -4.9% | ? | -64.8* | 12.3% | ?
CN(C)CCCNc1nc(-c2ccc(Cl)cc2)nc2ccccc12 | 8.1% | i | -61.5* | -1.5% | i
CCOc1cccc(C(=O)Nc2ccc3c(c2)OCCO3)c1 | -2.5% | i | -13.6 | -0.8% | ?
CCOc1ccc(CCNc2cc(C)nc3ncnn23)cc1OCC | -8.2% | i | 65.4 | 0.2% | i
COc1ccc2ccccc2c1CNC(C)c1ccccc1 (stereo unspecified) | ? | i | -55.2* | -16.5% | i
C[C@H]1CS(=O)(=O)CCN1/N=C\c1ccc([N+](=O)[O-])o1 | -0.5%[20.6 µM] | / | / | -2.9%[20.6 µM] | /
COc1ccc2c(c1)NC(c1ccc(Cl)cc1)=NC(c1cccs1)=N2 | / | i | / | / | i
O=C(OC(C(=O)N1CCOCC1)c1ccccc1)c1c2c(nc3ccccc13)CCCC2 (stereo unspecified) | / | i | / | / | i
CCCn1nnc(NC(=S)NC(=O)/C=C/c2ccco2)n1 | -64.9% | ? | -1.5 | ? | i
Cc1ccc(C=Nc2ccccc2C(N)=O)cc1 | ? | 7.31µM* | 40.5 | 11.6µM* | 5.8µM*
O=C(COC(=O)c1c2c(nc3ccccc13)CCCC2)c1cccs1 | 2.5% | i | 35.9 | -6.6% | i
CSc1ncccc1C(=O)Nc1cc(Cl)ccc1N1CCOCC1 | 4.6% | ? | -21.5 | 13.0% | 20.6µM*
Cn1c2c(c(=O)[nH]c1=O)C(c1cccc(O)c1)C1=C(N2)c2ccccc2C1=O (stereo unspecified) | 10.3µM* | 16.4µM* | 19.0 | ? | i
CCN(CC)S(=O)(=O)c1ccc(NC(=O)[C@H](CCSC)N2Cc3ccccc3C2=O)cc1 | / | ? | / | / | i
Cc1cc2ccccc2c(=O)n1CC(=O)NCCC1=CCCCC1 | 0.6% | i | 9.3 | -1.3% | ?
Cc1nc(SCC(=O)Nc2ccc(F)cc2)c2oc3ccccc3c2n1 | -6.9% | i | -7.5 | ? | i
O=C1NN=C(c2ccc(Cl)cc2)CC1c1cccc(Br)c1 (stereo unspecified) | -6.6% | i | -51.3* | ? | ?
FC(F)Sc1ccc(NC(=S)NCC2CCCCC2)cc1 | ? | ? | -92.0* | ? | i
Cc1cc(C(O)c2ncc(-c3ccc(Oc4ccccc4)cc3)[nH]2)ccc1F (stereo unspecified) | / | ? | -52.6* | / | ?
COC(=O)c1ccc(OCC2c3cc(OC)c(OC)cc3CCN2C(=O)c2ccc(OC)cc2)cc1 (stereo unspecified) | / | i | / | / | i
